PubChem BioAssay (NCI)
About 79,000 compounds went through this panel and 15% of them were active in at least one assay; those are over-represented in the sample as a whole. The source made the active and inactive calls. No stated cut-off is given here; in the data, active means growth inhibition above about 70%; inactive means the rest.

Experiments:
[1] = NCI Yeast Anticancer Drug Screen. Data for the rad50 strain (AID 155);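 further: 0% = growth of vehicle-only cultures of the same strain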; details: S. cerevisiae rad50 strain growth inhibition, active compounds read high
Summary of the method: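 DNA repair mutant yeast, compound exposure, growth read-out; inhibition is taken relative to vehicle.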

[2] = NCI Yeast Anticancer Drug Screen. Data for the mec2-1 strain (AID 157); details: S. cerevisiae mec2-1 strain, active compounds read high
Summary of the method: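 Vehicle-treated cultures served as reference for growth inhibition of compound-exposed mec2-1 yeast.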

[3] = NCI Yeast Anticancer Drug Screen. Data for the sgs1 mgt1 strain (AID 161);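 further: 0% = growth of cultures given vehicle only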; details: S. cerevisiae sgs1 mgt1 strain, active compounds read high
Summary of the method: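 Test agents were incubated with a DNA-repair-mutant yeast strain. Growth was then read and compared against vehicle-treated controls.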

[4] = NCI Yeast Anticancer Drug Screen. Data for the cln2 rad14 strain (AID 165);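 further: 0% = growth equal to vehicle treated cultures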; details: S. cerevisiae cln2 rad14 strain, active compounds read high
Summary of the method: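 Each compound was tested on cln2 rad14 yeast. Inhibition of growth was calculated against vehicle-exposed controls.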

[5] = NCI Yeast Anticancer Drug Screen. Data for the bub3 strain (AID 167); details: S. cerevisiae bub3 mutant strain, active compounds read high
Summary of the method: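 In this screen, a yeast mutant lacking normal mitotic checkpoint function is challenged with compound. Relative growth versus vehicle gives the inhibition value.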

[6] = NCI Yeast Anticancer Drug Screen. Data for the mlh1 rad18 strain (AID 175); details: S. cerevisiae mlh1 rad18 strain growth inhibition, active compounds read high
Summary of the method: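 Vehicle-treated cultures served as the reference for growth inhibition in a yeast strain carrying DNA damage repair alterations exposed to each compound.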

[7] = at 5.0 µM (retest, dose inferred, filed as 0.5)
[8] = at 50.0 µM (retest, dose inferred, filed as 5.0)

Measured: growth inhibition

Cc1cc(-c2ccccc2)cc(C)[n+]1[O-]
inactive: [1]; [7] -1% | [1]; [8] 20% | [1]; at 50.0 µM 20.7% | [2]; [7] -6% | [2]; [8] 13% | [2]; at 50.0 µM 28.1% | [3]; [7] -6% | [3]; [8] 12% | [3]; at 50.0 µM 54.6% | [4]; [7] -8% | [4]; [8] -13% | [4]; at 50.0 µM -31.3% | [5]; [7] -2% | [5]; [8] 14% | [5]; at 50.0 µM -12.7% | [6]; [7] -4% | [6]; [8] 30% | [6]; at 50.0 µM 5.4%

CCC[N+](CCC)(CCC)CCC.N#CN=C([SH2+])[SH2+].N#CN=C([SH2+])[SH2+].[Pt+2]
inactive: [1]; [7] -1% | [1]; [8] 7% | [2]; [7] -4% | [2]; [8] 2% | [2]; at 50.0 µM 44% | [3]; [7] 4% | [3]; [8] 39% | [4]; [7] -6% | [4]; [8] -7% | [4]; at 50.0 µM 14.1% | [5]; [7] -5% | [5]; [8] -1% | [5]; at 50.0 µM 14.1% | [6]; [7] 20% | [6]; [8] 57% | [6]; at 50.0 µM 49.9%
active: [1]; at 50.0 µM 79.3% | [3]; at 50.0 µM 89.9%

[Br][Cd][Br].c1ccc([PH+](c2ccccc2)c2ccccc2)cc1.c1ccc([PH+](c2ccccc2)c2ccccc2)cc1
inactive: [1]; [7] 29% | [2]; [7] 20% | [3]; [7] 18% | [3]; [8] 55% | [4]; [7] 4% | [5]; [7] 21% | [6]; [7] 18%
active: [1]; [8] 95% | [1]; at 50.0 µM 97.5% | [2]; [8] 84% | [2]; at 50.0 µM 89.5% | [3]; at 50.0 µM 94.9% | [4]; [8] 89% | [4]; at 50.0 µM 92.4% | [5]; [8] 93% | [5]; at 50.0 µM 92.5% | [6]; [8] 92% | [6]; at 50.0 µM 94.7%

COC(=O)C(C)(C)[n+]1c(C)cc(C)cc1C
inactive: [1]; [7] -13% | [1]; [8] -6% | [1]; at 50.0 µM -5.45% | [2]; [7] -5% | [2]; [8] -35% | [2]; at 50.0 µM -3% | [3]; [7] -17% | [3]; [8] -14% | [3]; at 50.0 µM -3.1% | [4]; [7] -10% | [4]; [8] -8% | [4]; at 50.0 µM -7.1% | [5]; [7] 1% | [5]; [8] 8% | [5]; at 50.0 µM -6.5% | [6]; [7] -1% | [6]; [8] 5% | [6]; at 50.0 µM 5.9%

C=CCCCCCCCCC(=O)O (tested in a mixture with another compound)
active: [4]; [8] 72% | [4]; at 50.0 µM 96.8% | [6]; at 50.0 µM 83%
inactive: [1]; [7] -3% | [1]; [8] 12% | [1]; at 50.0 µM 23.1% | [2]; [7] -3% | [2]; [8] 8% | [2]; at 50.0 µM 63.3% | [3]; [7] -9% | [3]; [8] 27% | [3]; at 50.0 µM 53% | [4]; [7] 6% | [5]; [7] -7% | [5]; [8] 7% | [5]; at 50.0 µM 40.4% | [6]; [7] -7% | [6]; [8] 48%

[Br][Sn]([CH]1CCCCC1)([CH]1CCCCC1)[CH]1CCCCC1
active: [1]; [7] 98% | [1]; [8] 99% | [1]; at 50.0 µM 98.6% | [2]; [7] 100% | [2]; [8] 100% | [2]; at 50.0 µM 99.1% | [3]; [7] 99% | [3]; [8] 99% | [3]; at 50.0 µM 98.5% | [4]; [8] 98% | [4]; at 50.0 µM 98.5% | [5]; [8] 99% | [5]; at 50.0 µM 98.5% | [6]; [7] 99% | [6]; [8] 99% | [6]; at 50.0 µM 98.8%
inactive: [4]; [7] 57% | [5]; [7] 23%

C[CH2][Sn]([CH2]C)([S]CCS(=O)(=O)O)[S]CCS(=O)(=O)O (tested in a mixture with another compound)
inactive: [1]; [7] 18% | [1]; [8] 26% | [1]; at 50.0 µM 53.9% | [2]; [7] 17% | [2]; [8] 46% | [2]; at 50.0 µM 45.8% | [3]; [7] -22% | [3]; [8] 54% | [3]; at 50.0 µM 27.3% | [4]; [7] -10% | [4]; [8] 67% | [4]; at 50.0 µM 19% | [5]; [7] -1% | [5]; [8] 66% | [5]; at 50.0 µM 17.6% | [6]; [7] 16% | [6]; [8] 32% | [6]; at 50.0 µM -25.9%

N=P(c1ccccc1)(c1ccccc1)c1ccccc1.[O]=[Cr](=[O])([OH])[O][Cr](=[O])(=[O])[OH]
active: [1]; [8] 80% | [1]; at 50.0 µM 71.3% | [2]; [8] 76% | [3]; [8] 91% | [5]; [8] 81%
inactive: [1]; [7] 9% | [2]; [7] 5% | [2]; at 50.0 µM 26.4% | [3]; [7] 16% | [3]; at 50.0 µM 37.3% | [4]; [7] -4% | [4]; [8] 50% | [4]; at 50.0 µM 8.95% | [5]; [7] -4% | [5]; at 50.0 µM 11.2% | [6]; [7] 4% | [6]; [8] 57% | [6]; at 50.0 µM 53.2%

CCCCCCCCCCCCNCCc1ccccc1
active: [1]; [7] 99% | [1]; [8] 99% | [1]; at 50.0 µM 98.2% | [2]; [7] 99% | [2]; [8] 98% | [2]; at 50.0 µM 98.8% | [3]; [7] 99% | [3]; [8] 98% | [3]; at 50.0 µM 98.9% | [4]; [7] 99% | [4]; [8] 98% | [4]; at 50.0 µM 98% | [5]; [7] 99% | [5]; [8] 98% | [5]; at 50.0 µM 98.2% | [6]; [7] 99% | [6]; [8] 98% | [6]; at 50.0 µM 98.8%
